# Data: the supplement of paper PMC8728848
# This excerpt belongs to a sample that is enriched for the strongest signals.
# B1: CFEM-SCL (Saccharomyces cerevisiae), O13547 (protein)
# chain: MRATTLLSSVVSLALLSKEVLATPPACLLACVAQVGKSSSTCDSLNQVTCYCEHENSAVKKCLDSICPNNDADAAYSAFKSSCSEQNASLGD
# B2: Nictaba (Nicotiana tabacum), Q94EW1 (protein)
# chain: MQGQWIAARDLSITWVDNPQYWTWKTVDPNIEVAELRRVAWLDIYGKIETKNLIRKTSYAVYLVFKLTDNPRELERATASLRFVNEVAEGAGIEGTTVFISKKKKLPGELGRFPHLRSDGWLEIKLGEFFNNLGEDGEVEMRLMEINDKTWKSGIIVKGFDIRPN
# What was measured:
# Assay in all cases: glycan array binding signal (z-score within array); higher = stronger binding
# Settings in all cases: glycan notation: IUPAC condensed, linker removed
# [1] = molecular target: Gal6S(b1-4)GlcNAc
# Summary of the method: (§1)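 Glycan array data came from 3228 arrays in the Consortium for Functional Glycomics database, and only arrays with an available protein sequence were kept. Glycan names were put into IUPAC-condensed notation, and columns mapping to the same glycan were averaged. The binding signal is a within-array Z-score, averaged across arrays of one protein sequence run at different concentrations or buffers and across linkers. A negative Z-score can be read as non-binding.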
# [2] = molecular target: GalNAc(b1-4)GlcNAc
# Summary of the method: as §1
# [3] = molecular target: GalNAc(b1-4)GlcNAc(b1-2)Man
# Summary of the method: as §1
# [4] = molecular target: Glc(a1-6)Glc(a1-6)Glc(a1-6)Glc
# Summary of the method: as §1
# [5] = molecular target: GlcA(b1-3)GlcNAc
# Summary of the method: as §1
# [6] = molecular target: GlcNAc(b1-2)[GlcNAc(b1-4)]Man(a1-3)[GlcNAc(b1-4)][GlcNAc(b1-2)Man(a1-6)]Man(b1-4)GlcNAc(b1-4)GlcNAc
# Summary of the method: as §1
# [7] = molecular target: GlcNAc(b1-2)[GlcNAc(b1-4)]Man(a1-3)[GlcNAc(b1-4)][GlcNAc(b1-2)[GlcNAc(b1-6)]Man(a1-6)]Man(b1-4)GlcNAc(b1-4)GlcNAc
# Summary of the method: as §1
# [8] = molecular target: Kdn(a2-3)Gal(b1-4)[Fuc(a1-3)]GlcNAc
# Summary of the method: as §1
# [9] = molecular target: Man(a1-2)Man(a1-2)Man(a1-3)Man
# Summary of the method: as §1
# [10] = molecular target: Neu5Ac(a2-3)Gal(b1-3)[Fuc(a1-4)]GlcNAc(b1-3)Gal(b1-4)[Fuc(a1-3)]GlcNAc
# Summary of the method: as §1
# [11] = molecular target: Neu5Ac(a2-3)Gal(b1-4)GlcNAc(b1-3)GalNAc
# Summary of the method: as §1
# [12] = molecular target: Neu5Ac(a2-3)Gal(b1-4)[Fuc(a1-3)]GlcNAc(b1-6)[Gal(b1-3)]GalNAc
# Summary of the method: as §1
# [13] = molecular target: Neu5Ac(a2-3)Gal6S(b1-4)GlcNAc
# Summary of the method: as §1
# [14] = molecular target: Neu5Ac(a2-6)Gal(b1-4)GlcNAc
# Summary of the method: as §1
# [15] = molecular target: Neu5Ac(a2-6)Gal(b1-4)GlcNAc(b1-3)Gal(b1-4)GlcNAc(b1-3)Gal(b1-4)GlcNAc(b1-2)Man(a1-3)[Neu5Ac(a2-6)Gal(b1-4)GlcNAc(b1-3)Gal(b1-4)GlcNAc(b1-3)Gal(b1-4)GlcNAc(b1-2)Man(a1-6)]GalNAc
# Summary of the method: as §1
# [16] = molecular target: Neu5Ac(a2-6)Gal(b1-4)GlcNAc(b1-3)Gal(b1-4)GlcNAc(b1-3)[Neu5Ac(a2-6)Gal(b1-4)GlcNAc(b1-3)Gal(b1-4)GlcNAc(b1-6)]GalNAc
# Summary of the method: as §1
# [17] = molecular target: Neu5Gc(a2-3)Gal(b1-3)GlcNAc
# Summary of the method: as §1
# [18] = molecular target: Fuc(a1-2)Gal(b1-3)[Fuc(a1-4)]GlcNAc(b1-3)[Gal(b1-4)GlcNAc(b1-6)]Gal(b1-4)Glc
# Summary of the method: as §1
# [19] = molecular target: Fuc(a1-2)Gal(b1-4)Glc6S
# Summary of the method: as §1
# [20] = molecular target: Fuc(a1-2)Gal(b1-4)GlcNAc(b1-3)Gal(b1-4)GlcNAc(b1-2)Man(a1-3)[Fuc(a1-2)Gal(b1-4)GlcNAc(b1-3)Gal(b1-4)GlcNAc(b1-2)Man(a1-6)]Man(b1-4)GlcNAc(b1-4)GlcNAc
# Summary of the method: as §1
# [21] = molecular target: Fuc(a1-2)Gal(b1-4)[Fuc(a1-3)]GlcNAc(b1-2)Man(a1-3)[Fuc(a1-2)Gal(b1-4)[Fuc(a1-3)]GlcNAc(b1-2)Man(a1-6)]Man(b1-4)GlcNAc(b1-4)[Fuc(a1-6)]GlcNAc
# Summary of the method: as §1
# [22] = molecular target: Fuc(a1-2)Gal6S(b1-3)GlcNAc6S
# Summary of the method: as §1
# [23] = molecular target: Fuc(a1-2)Gal6S(b1-4)Glc6S
# Summary of the method: as §1
# [24] = molecular target: Fuc(a1-2)[Gal(a1-3)]Gal(b1-3)GlcNAc(b1-2)Man(a1-3)[Fuc(a1-2)[Gal(a1-3)]Gal(b1-3)GlcNAc(b1-2)Man(a1-6)]Man(b1-4)GlcNAc(b1-4)[Fuc(a1-6)]GlcNAc
# Summary of the method: as §1
# [25] = molecular target: Fuc(a1-2)[Gal(a1-3)]Gal(b1-4)GlcNAc(b1-3)GalNAc
# Summary of the method: as §1
# [26] = molecular target: Fuc(a1-2)[GalNAc(a1-3)]Gal(b1-4)[Fuc(a1-3)]GlcNAc
# Summary of the method: as §1
# [27] = molecular target: Fuc(a1-3)[Gal(b1-4)]GlcNAc(b1-2)Man(a1-3)[Fuc(a1-3)[Gal(b1-4)]GlcNAc(b1-2)Man(a1-6)]Man(b1-4)GlcNAc(b1-4)GlcNAc
# Summary of the method: as §1
# [28] = molecular target: Fuc(a1-3)[Gal(b1-4)]GlcNAc(b1-6)[Neu5Ac(a2-3)Gal(b1-3)]GalNAc
# Summary of the method: as §1
# [29] = molecular target: Gal(a1-2)Gal
# Summary of the method: as §1
# [30] = molecular target: Gal(a1-3)Gal(b1-3)GlcNAc(b1-2)Man(a1-3)[Gal(a1-3)Gal(b1-3)GlcNAc(b1-2)Man(a1-6)]Man(b1-4)GlcNAc(b1-4)GlcNAc
# Summary of the method: as §1
# [31] = molecular target: Gal(b1-3)Gal(b1-4)GlcNAc
# Summary of the method: as §1
# [32] = molecular target: Gal(b1-3)[Fuc(a1-4)]GlcNAc
# Summary of the method: as §1
# [33] = molecular target: Gal(b1-3)[Neu5Ac(a2-6)]GlcNAc
# Summary of the method: as §1
# [34] = molecular target: Gal(b1-3)[Neu5Ac(b2-6)]GlcNAc
# Summary of the method: as §1
# [35] = molecular target: Gal(b1-4)GlcNAc(b1-2)Man(a1-3)[Gal(b1-4)GlcNAc(b1-2)Man(a1-6)]Man(b1-4)GlcNAc(b1-4)GlcNAc
# Summary of the method: as §1
# [36] = molecular target: Gal(b1-4)GlcNAc(b1-2)Man(a1-3)[Gal(b1-4)GlcNAc(b1-2)Man(a1-6)]Man(b1-4)GlcNAc(b1-4)[Fuc(a1-6)]GlcNAc
# Summary of the method: as §1
# [37] = molecular target: Gal(b1-4)GlcNAc(b1-2)Man(a1-3)[Man(a1-6)]Man(b1-4)GlcNAc(b1-4)GlcNAc
# Summary of the method: as §1
# [38] = molecular target: Gal3S(b1-4)GlcNAc6S
# Summary of the method: as §1
# [39] = molecular target: Gal3S4S(b1-4)GlcNAc
# Summary of the method: as §1
# [40] = molecular target: GalNAc3S(b1-4)[Fuc(a1-3)]GlcNAc
# Summary of the method: as §1
# [41] = molecular target: Glc(a1-6)Glc(a1-6)Glc
# Summary of the method: as §1
# [42] = molecular target: GlcNAc(b1-2)[GlcNAc(b1-4)]Man(a1-3)[GlcNAc(b1-2)Man(a1-6)]Man(b1-4)GlcNAc(b1-4)GlcNAc
# Summary of the method: as §1
# [43] = molecular target: GlcNAc(b1-3)Gal(b1-4)GlcNAc(b1-3)Gal(b1-4)GlcNAc(b1-3)GalNAc
# Summary of the method: as §1
# [44] = molecular target: Man(a1-2)Man(a1-2)Man(a1-3)[Man(a1-2)Man(a1-3)[Man(a1-2)Man(a1-6)]Man(a1-6)]Man(b1-4)GlcNAc(b1-4)GlcNAc
# Summary of the method: as §1
# [45] = molecular target: Man(a1-2)Man(a1-2)Man(a1-3)[Man(a1-2)Man(a1-6)[Man(a1-3)]Man(a1-6)]Man(b1-4)GlcNAc(b1-4)GlcNAc
# Summary of the method: as §1
# [46] = molecular target: Man(a1-2)Man(a1-3)[Man(a1-3)[Man(a1-6)]Man(a1-6)]Man(b1-4)GlcNAc(b1-4)GlcNAc
# Summary of the method: as §1
binder,measurement,setting,value
B1,glycan array binding signal (z-score),[1],-0.027
same,glycan array binding signal (z-score),[2],0.047
same,glycan array binding signal (z-score),[3],-0.281
same,glycan array binding signal (z-score),[4],-0.331
same,glycan array binding signal (z-score),[5],-0.277
same,glycan array binding signal (z-score),[6],-0.326
same,glycan array binding signal (z-score),[7],-0.303
same,glycan array binding signal (z-score),[8],-0.086
same,glycan array binding signal (z-score),[9],0.113
same,glycan array binding signal (z-score),[10],-0.234
same,glycan array binding signal (z-score),[11],-0.277
same,glycan array binding signal (z-score),[12],0.813
same,glycan array binding signal (z-score),[13],-0.311
same,glycan array binding signal (z-score),[14],-0.282
same,glycan array binding signal (z-score),[15],1.21
same,glycan array binding signal (z-score),[16],-0.146
same,glycan array binding signal (z-score),[17],-0.298
B2,glycan array binding signal (z-score),[18],-0.29
same,glycan array binding signal (z-score),[19],-0.254
same,glycan array binding signal (z-score),[20],3.54
same,glycan array binding signal (z-score),[21],5.19
same,glycan array binding signal (z-score),[22],-0.381
same,glycan array binding signal (z-score),[23],-0.234
same,glycan array binding signal (z-score),[24],-0.187
same,glycan array binding signal (z-score),[25],-0.273
same,glycan array binding signal (z-score),[26],-0.307
same,glycan array binding signal (z-score),[27],5.57
same,glycan array binding signal (z-score),[28],-0.295
same,glycan array binding signal (z-score),[29],-0.289
same,glycan array binding signal (z-score),[30],-0.148
same,glycan array binding signal (z-score),[31],-0.321
same,glycan array binding signal (z-score),[32],-0.271
same,glycan array binding signal (z-score),[33],-0.332
same,glycan array binding signal (z-score),[34],-0.39
same,glycan array binding signal (z-score),[35],3.74
same,glycan array binding signal (z-score),[36],1.64
same,glycan array binding signal (z-score),[37],3.52
same,glycan array binding signal (z-score),[38],-0.163
same,glycan array binding signal (z-score),[39],-0.289
same,glycan array binding signal (z-score),[40],-0.387
same,glycan array binding signal (z-score),[41],-0.295
same,glycan array binding signal (z-score),[42],-0.101
same,glycan array binding signal (z-score),[43],-0.388
same,glycan array binding signal (z-score),[9],-0.29
same,glycan array binding signal (z-score),[44],3.93
same,glycan array binding signal (z-score),[45],4
same,glycan array binding signal (z-score),[46],4.38
